# Inconclusive results are not listed. The source made the active and inactive calls. The calls were made as follows: active = hit-call score of the fitted dose curve at least 0.9, where 1 is the maximum; inconclusive = response in the unintended direction; inactive = score below 0.9.
# Assay: Tanguay_ZF_120hpf_TR_legacy: (Legacy) Oregon State University Tanguay Lab 120 Hour Post-fertilization zebrafish Assay for Touch Response (AID 2283667)
# Procedure: Tanguay_ZF_120hpf_legacy is a whole embryo, multiplexed endpoint assay using zebrafish larvae exposed for 120 hours post fertilization on a 96-well plate.Tanguay_ZF_120hpf_TR_legacy is one of one assay component(s) measured or calculated from the Tanguay_ZF_120hpf_legacy assay. It is designed to make measurements of zebrafish development as detected with brightfield microscopy of developing zebrafish embryos.Data from the assay component Tanguay_ZF_120hpf_TR_legacy was analyzed into 1 assay endpoints. This assay endpoint, Tanguay_ZF_120hpf_TR_legacy, was analyzed in the positive analysis fitting direction relative to DMSO as the negative control and baseline of activity. Using a type of morphology reporter, gain-of-signal activity can be used to understand changes in developmentals as they relate to the whole embryo. To generalize the intended target to other relatable targets, this assay endpoint is annotated to the zebrafish development intended target family, where the subfamily is embryonic functional response.
# Zebrafish husbandry: Tropical 5D wild-type adult zebrafish were housed in at an approximate density of 1000 per 100 gallon tank at the Sinnhuber Aquatic Research Laboratory, Oregon State University, Corvallis, OR. Each tank was kept at standard laboratory conditions of 28C on a 14-h light/10-h dark photoperiod in fish water consisting of reverse osmosis water supplemented with a commercially available salt (Instant Ocean). Spawning funnels were placed into the tanks the night prior, and embryos were collected and staged. […] Ten microliters of each row of dilution plate 2 was added to 2 exposure plates. The final DMSO concentration used was 0.64% (vol/vol). Thirty-two embryos were also exposed to 5uM trimethyltin chloride (positive control). Plates were sealed to prevent evaporation and foil covered to reduce light exposure and kept in a 28C incubator. Embryos were statically exposed until 120 hpf. At 24 hpf, embryos were assessed for photomotor response using a custom photomotor response analysis tool (PRAT) and for developmental toxicity endpoints (MO24: mortality at 24 hpf, DP: developmental progression, SM: spontaneous movement, and NC: notochord distortion). At 120 hpf, locomotor activity was measured using Viewpoint Zebralab and assessed for 18 endpoints. Zebrafish acquisition and analysis program (ZAAP), a custom program designed to inventory, acquire, and manage zebrafish data, was used to collect developmental endpoints as either present or absent (i.e., binary responses were recorded). If mortality occurred for an embryo (at either 24 or 120 hpf), the non-mortality endpoints were not measured.
Compound,outcome,AC50
O=C1CCCO1,inactive,
Nc1ccc(Cl)cc1N,inactive,
O=C(N[C@H](c1ccccc1)[C@@H]1CN2CCC1CC2)c1c(Cl)ccc(C(F)(F)F)c1Cl,,0.968 µM (active)
c1ccc2c(c1)-c1cccc3cccc-2c13,inactive,
Clc1ccccc1Cl,inactive,
CCCCCCCCOC(=O)c1ccc(C(=O)OCCCCCCCC)c(C(=O)OCCCCCCCC)c1,inactive,
OCCOCCO,inactive,
CC(C)(OOC(C)(C)c1ccccc1)c1ccccc1,inactive,
O=Cc1ccco1,inactive,
CCCCC(CC)COC(=O)c1ccc(C(=O)OCC(CC)CCCC)c(C(=O)OCC(CC)CCCC)c1 (stereo not given),inactive,
Nc1ccc(N=Nc2ccccc2)cc1,inactive,
ClC1=C(Cl)C2(Cl)C3C(Cl)C=CC3C1(Cl)C2(Cl)Cl (stereo not given),inactive,
Clc1ccc(C(c2ccc(Cl)cc2)C(Cl)Cl)cc1,inactive,
Cc1ccc([N+](=O)[O-])cc1,inactive,
CN(C)C(=O)Nc1ccc(Cl)cc1,inactive,
CC(C)(O)c1cnn2c(-c3ccc(F)c(-c4c(F)cccc4C#N)c3)cnc2n1,inactive,
CC(C)(C)OOC(C)(C)CCC(C)(C)OOC(C)(C)C,inactive,
OCCCl,inactive,
CCCCCCCCn1sccc1=O,inactive,
Oc1ccc2ccc3cccc4ccc1c2c34,,44.1 µM (active)

Compound,outcome,AC50
CCCCOC(=O)c1ccccc1C(=O)OCc1ccccc1,inactive,
c1ccc(NNc2ccccc2)cc1,inactive,
CCOC(=O)[C@]1(c2ccccc2)Oc2ccccc2[C@@H]1N,inactive,
CC(O)CCO (stereo not given),inactive,
CC(C)(C)C(O)(CCc1ccc(Cl)cc1)Cn1cncn1 (stereo not given),inactive,
CCCCCCCCCCCCCN1CC(C)OC(C)C1 (stereo not given),inactive,
CCOc1cccc(C2(N3CCN(c4ccccc4)CC3)CCC(C)CC2)c1 (stereo not given),inactive,
ClC1=C(Cl)[C@]2(Cl)[C@H]3[C@H]([C@@H]4C=C[C@H]3C4)[C@@]1(Cl)C2(Cl)Cl,inactive,
CNC(=O)Oc1cccc2c1OC(C)(C)C2,inactive,
O=[N+]([O-])c1ccc(Oc2ccc(Cl)cc2Cl)cc1,inactive,
COC(=O)Nc1nc2ccccc2[nH]1,inactive,
C[C@]12C=CC3=C4CCC(=O)C=C4CC[C@H]3[C@@H]1CC[C@@H]2O,inactive,
O=C(Nc1ccccc1)c1ccccc1I,inactive,
[Cl-].[Cl-].[Hg+2],,1.15 µM (active)
C1=Cc2cccc3cccc1c23,inactive,
COP(=S)(OC)SCN1C(=O)c2ccccc2C1=O,inactive,
Cn1cc(-c2ccccc2)c(=O)c(-c2cccc(C(F)(F)F)c2)c1,,41.1 µM (active)
Nc1ccc([N+](=O)[O-])cc1,inactive,
[O-][Cl+]O,inactive,
CCN(CC)N=O,inactive,
